# Columns and labels:
# Assay in all cases: DAPPL (digital affinity profiling via proximity ligation, sequencing); 10 mM Tris-HCl pH 7.5, 50 mM NaCl, 1 mM DTT, 4% glycerol, room temperature, 30 min; GST-TFs on glutathione beads, 16-mer random dsDNA library, 0.1% formaldehyde crosslink after washing; high values mean tight binding
# Conditions in all cases: protein: recombinant; tags: N-terminal GST; dsDNA, one strand shown
# FLI1 = target: T1, FLI1 (Homo sapiens, UniProt Q01543 1-452)
# T1 sequence: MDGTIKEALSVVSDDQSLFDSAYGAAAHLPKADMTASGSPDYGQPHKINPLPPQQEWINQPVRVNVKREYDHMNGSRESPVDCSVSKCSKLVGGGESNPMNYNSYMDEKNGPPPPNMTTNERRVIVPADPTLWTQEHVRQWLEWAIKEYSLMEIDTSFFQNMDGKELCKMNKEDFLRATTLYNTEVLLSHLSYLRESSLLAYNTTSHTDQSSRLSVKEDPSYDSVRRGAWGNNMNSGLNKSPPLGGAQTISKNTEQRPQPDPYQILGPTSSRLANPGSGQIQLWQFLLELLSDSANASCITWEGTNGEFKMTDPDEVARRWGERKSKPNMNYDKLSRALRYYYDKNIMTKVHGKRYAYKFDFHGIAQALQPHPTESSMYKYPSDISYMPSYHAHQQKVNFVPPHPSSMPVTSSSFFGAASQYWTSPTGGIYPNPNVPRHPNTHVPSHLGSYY
# Outline: (§1)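 Pools of DNA-barcoded human transcription factors, expressed in yeast as GST fusions on glutathione beads and combined with a tag-only sample, were incubated with 200 nmole of a 16-mer random double-stranded DNA library. Incubation took 30 min at room temperature in Tris/NaCl/DTT/glycerol buffer and was followed by washing, 0.1% formaldehyde crosslinking, proximity ligation (BsaI/T4 ligase, 1 h, 37 °C), PCR amplification and sequencing on an Illumina NextSeq500. Binding signal is the ratio of a hexamer's read frequency for a factor to its frequency for the tag-only sample.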
# ELK1 = target: T2, ELK1 (Homo sapiens, UniProt P19419 1-428)
# T2 sequence: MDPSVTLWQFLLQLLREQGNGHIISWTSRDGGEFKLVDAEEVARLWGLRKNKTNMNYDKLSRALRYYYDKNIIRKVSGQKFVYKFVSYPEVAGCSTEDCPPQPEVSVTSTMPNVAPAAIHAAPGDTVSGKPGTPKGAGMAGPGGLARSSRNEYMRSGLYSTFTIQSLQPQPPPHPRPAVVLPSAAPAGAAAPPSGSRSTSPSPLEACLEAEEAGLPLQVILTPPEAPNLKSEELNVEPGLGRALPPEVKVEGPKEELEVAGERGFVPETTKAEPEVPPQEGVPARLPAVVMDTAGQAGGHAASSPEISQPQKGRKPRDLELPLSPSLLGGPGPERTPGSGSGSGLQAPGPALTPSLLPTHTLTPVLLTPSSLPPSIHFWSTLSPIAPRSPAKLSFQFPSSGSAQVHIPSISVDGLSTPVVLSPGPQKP
# Outline: as §1
# GABPA = target: T3, GABPA (Homo sapiens, UniProt Q06546 1-454)
# T3 sequence: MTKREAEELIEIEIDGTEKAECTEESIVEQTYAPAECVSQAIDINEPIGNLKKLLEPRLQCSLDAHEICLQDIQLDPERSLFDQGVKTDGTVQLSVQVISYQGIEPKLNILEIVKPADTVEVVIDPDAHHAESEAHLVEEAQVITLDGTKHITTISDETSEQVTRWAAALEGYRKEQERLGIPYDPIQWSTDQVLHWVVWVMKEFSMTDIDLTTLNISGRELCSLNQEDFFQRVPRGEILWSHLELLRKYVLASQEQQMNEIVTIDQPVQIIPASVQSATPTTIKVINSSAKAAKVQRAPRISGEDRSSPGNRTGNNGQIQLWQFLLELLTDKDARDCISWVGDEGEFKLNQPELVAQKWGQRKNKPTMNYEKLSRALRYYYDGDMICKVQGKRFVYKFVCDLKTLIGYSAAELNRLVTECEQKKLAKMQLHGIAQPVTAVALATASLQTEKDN
# Outline: as §1
# ERG = target: T4, ERG (Homo sapiens, UniProt P11308 1-479)
# T4 sequence: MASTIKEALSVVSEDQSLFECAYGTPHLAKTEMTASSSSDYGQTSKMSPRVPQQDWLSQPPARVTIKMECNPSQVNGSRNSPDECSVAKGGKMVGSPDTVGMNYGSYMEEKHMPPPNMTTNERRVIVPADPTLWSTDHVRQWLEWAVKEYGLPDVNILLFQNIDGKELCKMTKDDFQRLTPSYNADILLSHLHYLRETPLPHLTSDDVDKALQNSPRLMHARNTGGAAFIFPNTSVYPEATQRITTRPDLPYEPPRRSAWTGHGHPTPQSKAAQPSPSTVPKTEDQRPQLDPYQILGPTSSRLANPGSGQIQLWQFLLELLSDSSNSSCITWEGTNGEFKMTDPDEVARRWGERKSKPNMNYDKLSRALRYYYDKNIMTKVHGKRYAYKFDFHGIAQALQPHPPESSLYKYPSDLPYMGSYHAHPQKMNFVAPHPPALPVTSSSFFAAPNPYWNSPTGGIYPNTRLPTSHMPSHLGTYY
# Outline: as §1
# ELF1 = ELF1 (Homo sapiens, UniProt P32519 1-619)
# ELF1, sequence (P32519 whole entry): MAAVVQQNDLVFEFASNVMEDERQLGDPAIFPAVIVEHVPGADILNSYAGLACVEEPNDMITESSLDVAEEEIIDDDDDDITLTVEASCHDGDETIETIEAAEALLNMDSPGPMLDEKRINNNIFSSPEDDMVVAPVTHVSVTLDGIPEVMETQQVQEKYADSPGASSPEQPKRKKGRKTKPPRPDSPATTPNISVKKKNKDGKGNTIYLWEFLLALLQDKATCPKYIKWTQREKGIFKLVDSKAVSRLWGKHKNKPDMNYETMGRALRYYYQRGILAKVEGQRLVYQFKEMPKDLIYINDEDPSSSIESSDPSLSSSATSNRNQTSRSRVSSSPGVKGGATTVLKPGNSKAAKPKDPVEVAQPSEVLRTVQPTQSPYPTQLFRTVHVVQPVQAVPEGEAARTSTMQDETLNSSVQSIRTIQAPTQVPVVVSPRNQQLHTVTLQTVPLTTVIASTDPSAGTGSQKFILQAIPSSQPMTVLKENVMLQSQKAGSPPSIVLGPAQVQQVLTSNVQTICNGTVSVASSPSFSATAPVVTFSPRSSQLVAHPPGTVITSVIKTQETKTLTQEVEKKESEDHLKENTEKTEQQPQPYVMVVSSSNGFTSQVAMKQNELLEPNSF
# Outline: as §1
# EHF = target: T5, EHF (Homo sapiens, UniProt Q9NZC4 1-300)
# T5 sequence: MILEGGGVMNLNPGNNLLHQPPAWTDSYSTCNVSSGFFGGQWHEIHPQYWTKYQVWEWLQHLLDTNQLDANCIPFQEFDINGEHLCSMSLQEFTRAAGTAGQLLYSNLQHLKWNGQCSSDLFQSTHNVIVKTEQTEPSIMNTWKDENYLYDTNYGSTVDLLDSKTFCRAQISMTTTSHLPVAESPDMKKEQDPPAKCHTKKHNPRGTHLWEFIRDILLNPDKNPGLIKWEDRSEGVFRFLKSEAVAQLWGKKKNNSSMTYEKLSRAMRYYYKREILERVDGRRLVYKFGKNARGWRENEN
# Outline: as §1
# SPI1 = SPI1 (Homo sapiens, UniProt P17947 1-270)
# Outline: as §1
# SPIB = SPIB (Homo sapiens, UniProt Q01892 1-262)
# SPIB, sequence (Q01892 whole entry): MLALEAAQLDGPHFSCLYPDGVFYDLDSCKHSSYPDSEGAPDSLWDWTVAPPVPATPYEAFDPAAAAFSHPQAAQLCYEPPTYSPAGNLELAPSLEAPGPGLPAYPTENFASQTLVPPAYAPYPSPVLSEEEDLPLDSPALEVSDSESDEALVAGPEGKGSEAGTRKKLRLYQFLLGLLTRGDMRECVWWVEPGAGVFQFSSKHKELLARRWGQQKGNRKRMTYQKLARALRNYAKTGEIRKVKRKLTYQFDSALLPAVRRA
# Outline: as §1
# ELK3 = target: T6, ELK3 (Homo sapiens, UniProt P41970 1-407)
# T6 sequence: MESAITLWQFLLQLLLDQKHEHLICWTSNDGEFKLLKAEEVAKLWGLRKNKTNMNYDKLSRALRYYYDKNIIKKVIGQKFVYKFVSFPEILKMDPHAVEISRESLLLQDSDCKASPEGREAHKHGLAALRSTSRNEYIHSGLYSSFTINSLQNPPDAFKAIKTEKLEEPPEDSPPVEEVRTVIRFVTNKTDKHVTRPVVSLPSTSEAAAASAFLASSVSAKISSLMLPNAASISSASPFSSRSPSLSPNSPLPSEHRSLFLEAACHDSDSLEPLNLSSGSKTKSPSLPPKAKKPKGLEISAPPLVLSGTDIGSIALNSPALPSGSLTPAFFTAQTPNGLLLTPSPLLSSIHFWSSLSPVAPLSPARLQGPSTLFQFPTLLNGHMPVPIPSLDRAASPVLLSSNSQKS
# Outline: as §1
sequence,measurement,setting,value
TGTTTA,binding signal,FLI1,"1.2 fold enrichment (6-mer frequency, TF over GST control)"
same,binding signal,ELK1,"1.09 fold enrichment (6-mer frequency, TF over GST control)"
same,binding signal,GABPA,"1.18 fold enrichment (6-mer frequency, TF over GST control)"
same,binding signal,ERG,"1.17 fold enrichment (6-mer frequency, TF over GST control)"
same,binding signal,ELF1,"1.13 fold enrichment (6-mer frequency, TF over GST control)"
same,binding signal,EHF,"1.19 fold enrichment (6-mer frequency, TF over GST control)"
same,binding signal,SPI1,"1.12 fold enrichment (6-mer frequency, TF over GST control)"
same,binding signal,SPIB,"1.21 fold enrichment (6-mer frequency, TF over GST control)"
same,binding signal,ELK3,"1.2 fold enrichment (6-mer frequency, TF over GST control)"

# Source: publication PMC7862700, “An all-to-all approach to the identification of sequence-specific readers for epigenetic DNA modifications on cytosine”
